About 19,000 (20%) of roughly 96,000 compounds were called active.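 How the source made its calls: active means blocking of liver enzyme CYP2C9 beyond about 50% at 5 µM (limit read from the data); inactive means the rest.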 Only a sample is shown.

Results on 97 molecules are retold here after PubChem BioAssay AID777 (Sanford-Burnham Center for Chemical Genomics, 2007).

This assay deals with Cytochrome P450 2C9 (Homo sapiens) (UniProt P11712). Put plainly: blockers of cytochrome P450 2C9 activity – biochemical, luminescence, ADME assay, primary screen (AID 777). The settings on record: CYP2C9 Supersomes, luciferin-H conversion, at 5 µM, active compounds read high.
Cytochrome P450 2C9 (Homo sapiens), sequence (P11712 whole entry, looked up): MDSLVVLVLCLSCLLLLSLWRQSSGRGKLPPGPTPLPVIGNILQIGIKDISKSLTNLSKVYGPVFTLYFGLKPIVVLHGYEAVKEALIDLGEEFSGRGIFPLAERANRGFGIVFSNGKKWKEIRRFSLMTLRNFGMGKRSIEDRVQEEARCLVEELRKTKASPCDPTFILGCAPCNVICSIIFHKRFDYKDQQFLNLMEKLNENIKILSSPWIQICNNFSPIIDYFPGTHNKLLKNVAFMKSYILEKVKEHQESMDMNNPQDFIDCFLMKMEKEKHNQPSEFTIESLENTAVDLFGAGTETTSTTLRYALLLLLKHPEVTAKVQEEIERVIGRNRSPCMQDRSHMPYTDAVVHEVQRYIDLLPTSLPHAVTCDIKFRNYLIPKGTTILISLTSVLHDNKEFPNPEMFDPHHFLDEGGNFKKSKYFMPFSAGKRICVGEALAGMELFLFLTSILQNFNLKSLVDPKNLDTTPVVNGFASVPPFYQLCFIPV
One may read the inhibition as the drop in the measured response relative to a control, in per cent. `Cc1ccc(S(=O)(=O)N2CCCC2C(=O)NCc2ccco2)cc1` (configuration not stated): the inhibition is -48.4% (inactive).
Then `CCC(=O)Nc1cccc(NC(=O)CSc2nnnn2C2CCCC2)c1`, with 16.4% (inactive); and `CCC(CC)c1nnc(NS(=O)(=O)Cc2ccccc2)s1`, with 34.3% (inactive).
Turning to `Cn1c(NN)nc2sc3c(c2c1=O)CCC3`, the inhibition is 68.1% (active).
Then `S=c1[nH]nc(-c2ccco2)n1/N=C/c1ccc(Br)s1`, with -24.6% (inactive); and `COc1nc(-c2ccc(Cl)cc2)ccc1-c1noc(-c2cccs2)n1`, with 23.2% (inactive); and `CC(=O)c1cnc(SCCN2C(=O)c3ccccc3C2=O)nc1C`, with 13.5% (inactive).
Take `O=C(CSc1nnc(-c2c[nH]c3ccccc23)o1)c1ccccc1`: the inhibition is 18.1% (inactive).
To `CC1C(c2ccccc2)=[N+]([O-])C2(CCCC2)N1O` (configuration not stated) belongs 37.7% (inactive); to `COc1ccc(C(c2nnnn2C2CCCCC2)N2CCN(c3ccccc3F)CC2)cc1` (configuration not stated), 73.7% (active).
To `COc1ccccc1C(=O)Nc1nc2nc(-c3ccccc3)cc(=O)n2[nH]1` belongs 42% (inactive); to `O=C(C(c1ccccc1)c1ccccc1)N1CCN(CC(O)COc2ccccc2)CC1` (configuration not stated), 65.6% (active); to `CCc1c(C)c2c(C)[nH]nc2oc1=O`, -66% (inactive).
To `Cc1c(Nc2cc(N3CCCC(C)C3)c3nonc3c2[N+](=O)[O-])c(=O)n(-c2ccccc2)n1C` (configuration not stated) belongs 41.4% (inactive); to `O=C(N/N=C/c1ccc(O)cc1)/C(=C/c1ccc([N+](=O)[O-])cc1)NC(=O)c1ccccc1`, -2.6% (inactive); to `Cc1cc(C)c(C#N)c(SCS(=O)c2ccc(C(C)(C)C)cc2)n1` (configuration not stated), -50.8% (inactive).
`COC(=O)c1[nH]c2ccccc2c1NS(=O)(=O)c1ccc(OC)cc1OC`: the inhibition is 74.8% (active).
As to `CCOc1ccccc1Nc1nnc(SCc2ccc(C(=O)OC)o2)s1`, the inhibition is -73.5% (inactive).
To `Nc1ccc(SCCN2C(=O)c3ccccc3C2=O)cc1` belongs 71.9% (active).
For `Cc1nn(-c2ccccc2)c(Cl)c1C(=O)Nc1ccccc1`, the inhibition is -47% (inactive).
Then `COc1ccc(-c2nnc(SCC(=O)c3cccs3)o2)c(OC)c1`, with 16.1% (inactive); and `CC(=O)Nc1ccc(S(=O)(=O)Nc2nc3n(n2)C(c2ccccc2)CC(=O)N3)cc1` (configuration not stated), with -3.6% (inactive); and `Cc1cc2nc(-c3ccc(NC(=O)c4cccnc4)cc3)oc2cc1C`, with 7.6% (inactive).
Consider `O=C(O)c1ccc(NC(=O)C2CCCCC2)cc1`, for which the inhibition is -25.8% (inactive).
On to `Clc1ccc(COn2c(-c3ccc(Cl)cc3Cl)nc3ncccc32)cc1`, for which the inhibition was 97.1% (active).
In the case of `Cc1ccc(-n2nc3c(c2NC(=O)c2ccc4c(c2)OCO4)CSC3)c(C)c1`, the inhibition was 1.1% (inactive).
To `CC1CCCC(C)N1C(=O)CN1CCN(c2nc(-c3ccc(F)cc3)cs2)CC1` (configuration not stated) belongs 1.8% (inactive).
On to `O=S1(=O)CCN(Cc2ccccc2Cl)CC1`, for which the inhibition is 13.3% (inactive).
To `CNC(=O)c1ccc2nc(NC(C)=O)sc2c1` belongs 21.5% (inactive); to `COc1ccccc1-c1nnc(SCC(=O)N2CC(C)CC(C)C2)o1` (configuration not stated), -292% (inactive); to `O=C(NCc1ccccn1)c1ccc2nc(-c3ccco3)c(-c3ccco3)nc2c1`, 67.3% (active).
To `NS(=O)(=O)c1ccc(CCNC(=O)Nc2ccc(Cl)cc2)cc1` belongs 30.4% (inactive); to `CCOC(=O)C1CCN(Cc2coc3ccc(Cl)cc3c2=O)CC1`, -49.2% (inactive).
`Cc1ccc(CNC(=O)C2CC(c3ccccc3[N+](=O)[O-])=NO2)o1` (configuration not stated): the inhibition was -18.8% (inactive).
Consider `CCCCNC(=O)c1ccccc1NC(=O)c1ccccc1N(C)S(C)(=O)=O`, for which the inhibition was -0.4% (inactive).
Turning to `O=C(CN1C2CCC1CC(NC(=O)C1CC1)C2)NCc1ccccc1` (configuration not stated), the inhibition is -10.9% (inactive).
Then `S=c1nccc(-c2cc(Cl)sc2Cl)[nH]1`, with -6.6% (inactive); and `O=C(Nc1cc2c3c(c1)C1CCCC1CN3CC1CCCC21)c1ccc([N+](=O)[O-])cc1` (configuration not stated), with 96.3% (active).
Then `OCCNc1nc2ccccc2[nH]1`, with 2.6% (inactive); and `COC(=O)CSc1nnc(-c2cccnc2)o1`, with -12.9% (inactive); and `COCCNC(=O)c1onc(CSc2cccc(C)c2)c1C(=O)O`, with 30.2% (inactive).
Then `CCOC(=O)C1=C(CNC2CCCCC2)NC(=O)NC1c1cc(C)ccc1C` (configuration not stated), with 84.7% (active); and `CS(=O)(=O)N(CC(=O)Nc1ccc(Cl)c(Cl)c1)C1CCCCC1`, with 59.4% (active).
For the molecule `CCOC(=O)CSc1nncc2ccc(OC)c(OC)c12`, the inhibition was 4.3% (inactive).
To `O=C(CNC(=O)Cc1ccccc1)NCC(=O)OCC(=O)c1ccccc1Cl` belongs -33.1% (inactive); to `CCCCCNC(=O)Cc1ccc(OC)cc1`, 14.9% (inactive); to `COc1ccc(OC)c(/C=N/NC(=O)CSc2nnc(C)n2-c2ccccc2)c1`, 20.2% (inactive).
Then `Cc1ccc(-n2nc3ccc(NC(=O)/C=C/c4ccco4)cc3n2)cc1C`, with 34.5% (inactive).
Then `COC(=O)CN1C(C)=Nc2ccc(Br)cc2C1c1ccccc1` (configuration not stated), with -8.5% (inactive); and `O=C(COc1ccc(Cl)cc1)N1CCN(c2cccc(C(F)(F)F)c2)CC1`, with 13.6% (inactive).
For `c1ccc(-c2cn3c(n2)CCc2ccc4cccnc4c2-3)cc1`, the inhibition is 20.7% (inactive).
To `CC(=O)Nc1cccc(NC(=O)c2c(-c3ccccc3)noc2C)c1` belongs 74.3% (active); to `C/C(=N\NC(=O)c1ccccc1C)c1ccc(N2CCOCC2)cc1`, -40.9% (inactive); to `COc1ccc2c(c1)CCc1c(C(=O)N3CCc4ccccc4C3)noc1-2`, 73.7% (active).
Turning to `Fc1ccc(-c2nnc(CSc3nnc(-c4ccc5c(c4)OCO5)o3)o2)cc1`, the inhibition is -13.3% (inactive).
Then `Cc1c(C(=O)OC(C)C)sc(NC(=O)c2cccnc2)c1C#N`, with 95.4% (active).
To `c1ccc(-n2ncc(-c3nn[nH]n3)n2)cc1` belongs 46.2% (inactive); to `CCCc1[nH]nc2c1C(c1ccc(Br)s1)C(C#N)=C(N)O2` (configuration not stated), 33% (inactive); to `O=C(O)C1CCN(S(=O)(=O)N2CCOCC2)CC1`, 3.6% (inactive).
On to `Cc1cc(C)cc(N(C(C)C(=O)Nc2c(C)n(C)n(-c3ccccc3)c2=O)S(C)(=O)=O)c1` (configuration not stated), for which the inhibition was 16.6% (inactive).
To `Cc1cc(C(=O)COC(=O)CCCN2C(=O)c3ccccc3C2=O)c(C)n1C` belongs -21.1% (inactive).
To `CC(C)c1ccc(/C=C/C(=O)NNC(=O)c2cccnc2)cc1` belongs 6.3% (inactive).
Consider `Cn1c(/C(C#N)=C2/CCCCCN2)nc2ccccc21`, for which the inhibition was 29.5% (inactive).
To `Cn1c(=O)n(C)c2cc(S(=O)(=O)N3CCCc4ccccc43)ccc21` belongs 66.5% (active).
Then `Cc1cccc(NC(=O)c2ccc3ccccc3n2)n1`, with -0.8% (inactive); and `Cc1c(C(=O)NCc2ccccc2)cnn1-c1ccccc1`, with -4% (inactive); and `CCOc1ccc(OCC)c(NC(=O)C2CCN(S(=O)(=O)c3c(C)noc3C)CC2)c1`, with 48.4% (inactive).
Consider `Cc1oc(CC(C)C)c(CN2CCCC2)c1C(=O)O`, for which the inhibition was -18.2% (inactive).
Turning to `O=C(Nc1ccc2c(c1)nc1n2CCCCC1)c1cc(S(=O)(=O)N2CCOCC2)ccc1Cl`, the inhibition is 43.5% (inactive).
To `Cc1no[n+]([O-])c1COc1ccccc1/C=C1\NC(=S)NC1=O` belongs 30.2% (inactive); to `CCC1CCCCN1CCCNC(=O)C1CCC(Cn2c(=O)[nH]c3ccccc3c2=O)CC1` (configuration not stated), 1.7% (inactive).
Then `CCCc1[nH]nc2c1C(c1c(C)nn(-c3ccccc3)c1Cl)C(C#N)=C(N)O2` (configuration not stated), with 52.8% (active); and `O=C(Nc1cccc(Cl)c1)Nc1nnc(-c2ccccc2)o1`, with 8.9% (inactive).
Turning to `COc1ccc(-c2c3c(=O)n(C)c(=O)n(C)c3cn2NC(C)=O)cc1`, the inhibition was 1.5% (inactive).
To `CCCC(=O)C1=C(N(C)c2ccccc2)CC(C)(C)C(C(=O)OC)C1=O` (configuration not stated) belongs 13.7% (inactive); to `CC1Cc2ccccc2N1C(=O)c1cc2sccc2n1Cc1ccccc1` (configuration not stated), 61.6% (active).
To `COc1ccc(C(=O)Cn2nnc(-c3ccc(N4CCOCC4)cc3)n2)cc1OC` belongs -6% (inactive); to `Cc1nc(CNS(=O)(=O)c2ccc(Oc3ccccc3)cc2)cs1`, 39.1% (inactive); to `COc1ccc(CC(=O)Nc2nc3n(n2)C(c2ccccc2)CC(=O)N3)cc1OC` (configuration not stated), -5.5% (inactive).
As to `COc1ccc(CC(=O)Nc2ccc3c(c2)CCC3)cc1S(=O)(=O)N1CCOCC1`, the inhibition is 59.8% (active).
Then `CN(C(=O)CSc1nc(C2CC2)nc2ccccc12)c1nc(-c2ccccc2)cs1`, with 39.9% (inactive); and `CCOc1ccc(NC(=O)c2ccccc2NS(C)(=O)=O)cc1`, with 54.1% (active).
`Cc1cc(C)cc(OCC(=O)NNC(=O)c2cc3ccccc3oc2=O)c1`: the inhibition was -15.8% (inactive).
Turning to `CC1CCCC(NC(=O)CSc2nccn2C)C1C` (configuration not stated), the inhibition is -4.4% (inactive).
To `O=C(c1cccc(C(=O)N2CCc3ccccc32)n1)N1CCc2ccccc21` belongs 8.6% (inactive); to `O=C(CCN1C(=O)c2ccccc2C1=O)Nc1cccc(F)c1`, 28.8% (inactive); to `CCn1c(NC(=O)c2ccccc2)c(-c2cccs2)c(=O)c2ccccc21`, 86.7% (active).
To `CCCOc1ccc(C2c3c(oc4cc(C)c(C)cc4c3=O)C(=O)N2CCCN2CCOCC2)cc1` (configuration not stated) belongs 90.7% (active).
Then `S=c1[nH]nc2c3c4c(sc3ncn12)CCCC4`, with 20.5% (inactive); and `COc1ccc(C(=O)Nc2ccccc2C(=O)N/N=C/c2ccccc2OC)cc1`, with -11.9% (inactive); and `O=C(COc1ccc(Cl)cc1)N1CCN(S(=O)(=O)c2ccc(Cl)cc2)CC1`, with 0.1% (inactive).
For the molecule `Cc1ccc(N2CCN(C3=NC(=O)/C(=C\c4cccs4)S3)CC2)cc1`, the inhibition is -127% (inactive).
To `Cc1c(NC(=O)c2coc(=O)c(Br)c2)c(=O)n(-c2ccccc2)n1C` belongs -1.3% (inactive); to `CCCCOC(=O)c1ccc(N2C(=O)CC(N3CCN(C/C=C/c4ccccc4)CC3)C2=O)cc1` (configuration not stated), 60.1% (active).
Then `CC(C)(C)c1cc2cccnc2n1Cc1ccccc1`, with 0.7% (inactive); and `Cc1c(NC(=O)C(C)OC(=O)c2cc3c4ccccc4n(C)c3s2)c(=O)n(-c2ccccc2)n1C` (configuration not stated), with -4.5% (inactive); and `O=C(NC1CCN(Cc2ccccc2)CC1)c1ccccc1F`, with 7.8% (inactive).
